Screening results (PubChem)
In the library only some 2.2% were active in any assay of this set; here they are far more common.
Rce1 inhib – yeast Ras-converting enzyme inhibition | yeast membranes, quenched prenylated peptide cleavage fluorescence | 0.27% of 290,000 active | calls only | AID 2563;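 active = fall in fluorescence gain of 50% or more versus controls, with final raw signal at or below 3038400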;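 also: plate controls were neutral control wells for no effect and wells lacking membranes for full effect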
GC-A act – GC-A (human) enzyme activation; 0.14% of 370,000 active; P16066; activation, % at 10 µM; AID 1671463; HEK293 GC-A cells, cGMP TR-FRET, EC30 ANP; 0% at EC30 ANP, 100% saturating ANP; in the data active = activation above about 40%
Target sequence (P16066 whole entry, looked up): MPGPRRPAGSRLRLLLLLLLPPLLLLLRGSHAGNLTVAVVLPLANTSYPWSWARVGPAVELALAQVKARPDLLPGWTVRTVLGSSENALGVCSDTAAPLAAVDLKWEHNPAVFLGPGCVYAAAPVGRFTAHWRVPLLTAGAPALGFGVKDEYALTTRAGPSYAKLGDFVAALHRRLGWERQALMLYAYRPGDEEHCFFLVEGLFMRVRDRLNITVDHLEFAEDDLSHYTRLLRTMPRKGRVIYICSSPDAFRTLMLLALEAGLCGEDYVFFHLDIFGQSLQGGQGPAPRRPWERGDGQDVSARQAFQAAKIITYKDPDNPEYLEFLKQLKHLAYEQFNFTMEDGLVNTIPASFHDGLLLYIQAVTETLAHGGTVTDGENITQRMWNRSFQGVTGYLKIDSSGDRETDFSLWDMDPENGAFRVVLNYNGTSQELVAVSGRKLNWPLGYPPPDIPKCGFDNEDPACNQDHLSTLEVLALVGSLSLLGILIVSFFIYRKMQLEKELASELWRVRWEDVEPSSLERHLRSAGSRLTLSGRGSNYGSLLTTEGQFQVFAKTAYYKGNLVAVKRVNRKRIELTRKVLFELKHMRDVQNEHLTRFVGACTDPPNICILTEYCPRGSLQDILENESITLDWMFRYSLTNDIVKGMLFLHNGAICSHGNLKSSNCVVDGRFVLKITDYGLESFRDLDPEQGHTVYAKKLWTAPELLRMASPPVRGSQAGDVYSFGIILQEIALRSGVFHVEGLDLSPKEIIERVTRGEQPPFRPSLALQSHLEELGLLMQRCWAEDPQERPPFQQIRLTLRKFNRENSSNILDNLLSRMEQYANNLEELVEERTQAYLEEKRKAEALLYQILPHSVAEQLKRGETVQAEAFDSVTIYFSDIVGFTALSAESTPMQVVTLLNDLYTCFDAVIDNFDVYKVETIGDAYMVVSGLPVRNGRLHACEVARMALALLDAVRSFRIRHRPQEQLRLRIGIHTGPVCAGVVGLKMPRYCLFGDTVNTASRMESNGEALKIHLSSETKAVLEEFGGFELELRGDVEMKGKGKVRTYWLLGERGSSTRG
PfM18AAP inh – PfM18AAP enzyme inhibition | inhibition, % at 7.35 µM | recombinant PfM18AAP, H-Glu-NHMec fluorogenic cleavage | AID 1822 | 1.2% of 290,000 active;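 active = inhibition above the campaign mean inhibition over all tested compounds plus 3 SD, cut at about 28% in these data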;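 also: 0% = plate median of test compound wells and 100% = 2 mM ZnCl2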
PLC-beta3 inh – blocks human PLC-beta3 enzyme activity | Purified PLC-beta3, fluorogenic substrate, fluorescence | 0.18% of 370,000 active | inhibition, % at 12.2 µM;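 also: 0% = median of compound wells on plate and 100% = full blocker control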
PLCg1 inh – PLC-gamma1 (human) inhibition, primary screen; P19174; purified PLC-gamma1, fluorogenic substrate, fluorescence; inhibition, % at 12.2 µM; 0.84% of 370,000 active; AID 720700; in the data active = inhibition above about 9.5%
NPR2 activator – GC-B (human) receptor activation; P20594; HEK293-GC-B cells, CNP EC30, cGMP TR-FRET; 0% at EC30 CNP, 100% saturating CNP; activation, % at 10 µM; 0.11% of 370,000 active; AID 1920062;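 active = activation at 10 µM reaching about 35% in either raw or pattern-adjusted values, limit read from the data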
PLCg1 ctr – counter-screen for PLC-beta3 inhibitors: inhibitors of human PLC-gamma1; 3.1% of 3,300 active; inhibition, % at 12.3 µM; purified PLC-gamma1, fluorogenic substrate, fluorescence; shares compounds with PLCg1 inh; in the data active = inhibition above about 9.5%
PLCb3 confirm – human PLC-beta3 inhibition, confirmation; purified PLC-beta3, fluorogenic substrate fluorescence; 1% of 3,300 active; inhibition, % at 12.3 µM; shares compounds with PLCg1 inh
* hit, by the source's call. Rule as the data show it, unless noted: active = inhibition above about 11%; inactive = the rest.

For Cc1ccc(-n2nnnc2SCC(=O)c2c(N)n(CC(C)C)c(=O)n(C)c2=O)cc1 the results were Rce1 inhib inactive, GC-A act -2.7, PfM18AAP inh -4.7, PLC-beta3 inh 2.8, PLCg1 inh 10.8*, NPR2 activator -3.0, PLCg1 ctr -4.6 and PLCb3 confirm 0.6.
For O=C(NCc1ccccc1)Nc1nnc([C@@H]2C[C@H](O)[C@@H](CO)O2)s1 the results were GC-A act 2.2, PLC-beta3 inh 5.6, PLCg1 inh 15.2*, NPR2 activator 6.9, PLCg1 ctr -5.7 and PLCb3 confirm 0.6.
For CC(C)(C)c1cc(-c2ccccc2)n[nH]1 the results were Rce1 inhib inactive, GC-A act 1.5, PfM18AAP inh -0.1, PLC-beta3 inh -1.8, PLCg1 inh 10.6*, NPR2 activator 5.5, PLCg1 ctr -1.4 and PLCb3 confirm -0.6.
For COc1ccc(-c2nc(N)nc(C(F)(F)F)c2-c2csc(C)n2)c(O)c1 the results were Rce1 inhib inactive, GC-A act -6.7, PfM18AAP inh -1.1, PLC-beta3 inh -5.9, PLCg1 inh 11.1*, NPR2 activator -2.9, PLCg1 ctr -4.5 and PLCb3 confirm -6.0.
For Nc1c(C(=O)Nc2ccc(Cl)c(C(=O)O)c2)sc2nc3c(cc12)CCCC3 the results were Rce1 inhib inactive, GC-A act 4.8, PfM18AAP inh 8.7, PLC-beta3 inh -323.6, PLCg1 inh -207.0 and NPR2 activator -3.2.
COc1ccccc1-c1ccc(OCCCN2CCC(C(O)(c3ccccc3)c3ccccc3)CC2)cc1 was read as GC-A act -4.6, PLC-beta3 inh 0.3, PLCg1 inh 0.7 and NPR2 activator 3.3.
Screening O=C1NC(=S)SC1=Cc1ccccc1Cl returned GC-A act -5.1, PLC-beta3 inh -1.5, PLCg1 inh 6.4 and NPR2 activator -6.6.
Screening CC1=C(c2ccccc2)C(O)(c2ccccc2)C(C)C1=O (stereo not drawn) returned GC-A act -6.2, PLC-beta3 inh 4.8, PLCg1 inh 14.1*, NPR2 activator -2.6, PLCg1 ctr -2.1 and PLCb3 confirm -1.8.
Screening CC(=O)Nc1ccc(NS(=O)(=O)c2cc(Cl)ccc2Cl)cc1 returned Rce1 inhib inactive, GC-A act -0.9, PfM18AAP inh -7.6, PLC-beta3 inh -3.7, PLCg1 inh 9.7*, NPR2 activator -2.8, PLCg1 ctr -3.1 and PLCb3 confirm 0.1.
`COc1ccc(Cl)cc1NC(=O)c1nnn(CC(=O)Nc2ccc(C)c(C)c2)c1N` gave Rce1 inhib inactive, GC-A act -0.9, PfM18AAP inh 1.6, PLC-beta3 inh -4.9, PLCg1 inh 9.7*, NPR2 activator -6.4, PLCg1 ctr -19.2 and PLCb3 confirm -17.5.
Screening Cn1cc(CNCc2cnc3ccccn23)c(-c2ccc(Oc3ccccc3)cc2)n1 returned Rce1 inhib inactive, GC-A act -2.2, PfM18AAP inh 1.2, PLC-beta3 inh 8.4, PLCg1 inh 14.8*, NPR2 activator -4.0, PLCg1 ctr 2.1 and PLCb3 confirm 4.8.
`CCN(CC)C(=O)CC[C@@H]1CC[C@]2(CCCN(C(=O)C(C)(C)C)C2)O1` gave GC-A act 1.2, PLC-beta3 inh 1.8, PLCg1 inh -0.7 and NPR2 activator 1.8.
`CC(C)OC(=O)CSc1nnc(CNc2cccc(Cl)c2)n1C` gave Rce1 inhib inactive, GC-A act -6.5, PfM18AAP inh -3.3, PLC-beta3 inh 3.3, PLCg1 inh 10.5*, NPR2 activator 3.3, PLCg1 ctr -7.2 and PLCb3 confirm -3.0.
For CC(=O)Nc1ccc(S(=O)(=O)N2c3ccc(F)cc3CCC2C)cc1 (stereo not drawn) the results were GC-A act -5.2, PLC-beta3 inh -4.1, PLCg1 inh 10.0*, NPR2 activator -3.6, PLCg1 ctr -6.6 and PLCb3 confirm -3.3.
